Measurements: PubChem BioAssay (Tox21)
Values without a mark were called inactive. Activity calls are given as the source filed them. Calls come from the whole dose curve; as a rule, active = well fitted curve in the direction sought with a large enough effect in the repeat runs; inconclusive = weak or mixed curves; inactive = flat fitted curve, though single readings scatter.

Test: qHTS assay to test for compound auto fluorescence at 535 nm (green) in HepG2 cell free culture (AID 720686)
Conditions: Cell-free medium, green autofluorescence 485/535 nm; series mostly up to 91.3 µM
Source text: U.S. Tox21 Program National Center for Advancing Translational Sciences [NCATS] NIH Chemical Genomics Center [NCGC] U.S. Environmental Protection Agency [EPA] National Institutes of Environmental Health Sciences [NIEHS] National Toxicology Program [NTP] U.S. Food and Drug Administration [FDA] Tox21 Assay Overview: Compound auto fluorescence often interferes with screening of the compound library against various biological targets and signaling pathways. Some of these compounds may have fluorophoric properties. Such properties may interfere with the assay outputs resulting in false positives and/or negatives. To decrease such complications and ensure the compound activities are relevant in terms of biological response, the Tox21 10K compound library was screened for auto fluorescence. From the fluorophores used as reporter signals in our screening assays, the auto fluorescence equivalencies of compounds against three fluorophores have been evaluated: Triamterene, Fluorescein and Rose Bengal sodium for blue, green and red fluorescence, respectively. The fluorescence intensities were measured using Excitation/Emission wavelengths at 405/460nm, 485/535nm and 540/590nm for blue, green and red labels, respectively. This assay includes the green fluorescence data.
Tox21 Assay Protocol Summary: 5 uL of culture medium (MEM containing 10% FBS) per well was dispensed into black wall/clear bottom 1536-well plates using a Multidrop Combi Dispenser (ThermoFisher Scientific, Waltham, MA). After 23 nL compound or DMSO vehicle was transferred into assay plate by a pintool work station (Kalypsys, San Diego, CA), fluorescence intensities in the assay plates were measured by an Envision (PerkinElmer, Shelton, CT) plate reader using three labels for measuring blue, green and red fluorescence at […] 460, 535 and 590nm respectively.
% is set by controls: 0 for no effect and ±100 for the full control effect.

Row | SMILES | outcome | fluorescence, % of fluorescein control
1 | O=Cc1cc2ccccc2o1 | inactive | –
2 | CN1CCOC(c2ccccc2)c2ccccc2C1 (stereo not given) | – | 0.0063% [at 18.6 µM]
3 | C=C(C)c1cccc(C(C)(C)N=C=O)c1 | inactive | –
4 | Nc1nnnn1-c1ccccc1 | inactive | –
5 | O=C1CCCCO1 | inactive | –
6 | CCCC(=O)OCCC(C)CCC=C(C)C (stereo not given) | inactive | –
7 | O=C(O)c1cc2ccccc2nc1C(=O)O | inactive | –
8 | CC(C)OC(=O)OCOP(=O)(CO[C@H](C)Cn1cnc2c(N)ncnc21)OCOC(=O)OC(C)C | inactive | –
9 | OC[C@H]1O[C@@H](O[C@@H]2[C@@H](CO)O[C@](O)(CO)[C@H]2O)[C@H](O)[C@@H](O)[C@H]1O | inactive | –
10 | Cn1c(=O)c2[nH]c(Br)nc2n(C)c1=O | inactive | –
11 | CCC(=O)CC | inactive | –
12 | O=C1OCCO1 | inactive | –
13 | CCCCCCCCCOC(=O)c1ccccc1C(=O)OCCCCCCCCC | inactive | –
14 | CC1CC(=O)CC(C)(C)C1 (stereo not given) | inactive | –
15 | CN(C)CCOC(=O)C(c1ccccc1)C1(O)CCCC1 (stereo not given) | inactive | –
16 | C=Cc1ccc(C(C)(C)C)cc1 | inactive | –
17 | CC12CCC(C1)C(C)(C)C2O (stereo not given) | inactive | –
18 | CNCCS(=O)(=O)O | inactive | –
19 | NCCOCCN | inactive | –
20 | COc1ccc2c(c1)c1c3n2CCN(C)C3=NCC1 | inactive | –

Row | SMILES | outcome | fluorescence, % of fluorescein control
21 | CC(C)CO | inactive | –
22 | [O]=[Mo](=[O])=[O] | – | -0.0406% [at 18.6 µM]
23 | O/N=C/C=N/O | inactive | –
24 | CO/N=C(/C(=O)N[C@@H]1C(=O)N2C(C(=O)[O-])=C(C[n+]3ccn4ncccc43)CS[C@H]12)c1nsc(N)n1 | inactive | –
25 | CCOC(=O)CC1(C)OCC(C)O1 (stereo not given) | inactive | –
26 | CC1(C)O[C@H]2CC(=O)OC[C@]23[C@H]2CC[C@@]4(C)[C@H](c5ccoc5)OC(=O)[C@H]5O[C@]54[C@]2(C)C(=O)C[C@@H]13 | inactive | –
27 | O=NN(CCCl)C(=O)NC1CCCCC1 | inactive | –
28 | CC1=C(O)C(=O)C(C)O1 (stereo not given) | inactive | –
29 | CCCCOC(=O)C(C)O (stereo not given) | inactive | –
30 | CC(=O)C1C(=O)C=C(C)OC1=O (stereo not given) | inactive | –
31 | C=CC(=O)OCC1CCCO1 (stereo not given) | inactive | –
32 | NCc1ccc(S(N)(=O)=O)cc1 | – | 0.0245% [at 18.6 µM]
33 | O=C1CCC(=O)N1Cl | inactive | –
34 | O=C1c2ccccc2C(=O)c2cc(Cl)ccc21 | – | -0.0292% [at 3.72 µM]
35 | CC(=O)Nc1ccc(OC(=O)c2ccccc2OC(C)=O)cc1 | inactive | –
36 | OCC1(CO)COCOC1 | inactive | –
37 | N#Cc1ccccc1O | inactive | –
38 | C#CCN[C@@H]1CCc2ccccc21 | inactive | –
39 | Cc1ccc2c(c1)C(=O)c1ccccc1C2=O | inactive | –
40 | CC1(C)CC(OC(=O)CCCCCCCCC(=O)OC2CC(C)(C)NC(C)(C)C2)CC(C)(C)N1 | – | -0.17% [at 18.6 µM]
